Assay [1] can be described thus: Quantitative High-Throughput drug screen in 47 multiple myeloma cell lines against the NCATS MIPE library collection: MM1S_ATCC cell viability assay (AID 1918980). Note: nearly all actives have a fitted effect of over 45% in size. The procedure, abridged:
(§1)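 ATP-based luminescence (CellTiter-Glo, 5 min RT incubation) quantified surviving cells following two days' treatment with MIPE 4.0 agents at 37 °C, 5% CO2.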

Assay [2] can be described thus: Quantitative High-Throughput drug screen in 47 multiple myeloma cell lines against the NCATS MIPE library collection: MM1R_ATCC cell viability assay (AID 1918981). Note: nearly all actives have a fitted effect of over 35% in size. A digest of the protocol: as §1
Assay [3] is described as follows: Quantitative High-Throughput drug screen in 47 multiple myeloma cell lines against the NCATS MIPE library collection: L363_DSMZ cell viability assay (AID 1918984). Note: nearly all actives have a fitted effect of over 40% in size. Particulars: L363 myeloma viability, CellTiter-Glo ATP luminescence, 48 h; viability (% of control): at 45.8 µM (top of the series). A digest of the protocol:
as §1
In general terms: Cellular ATP, detected with luciferase, serves as a proxy for viable cell number.

Assay [4] is described as follows: Quantitative High-Throughput drug screen in 47 multiple myeloma cell lines against the NCATS MIPE library collection: OCIMY7_PLB cell viability assay (AID 1918987). Note: nearly all actives have a fitted effect of over 65% in size. Particulars: OCI-MY7 myeloma viability, CellTiter-Glo ATP, 48 h; viability (% of DMSO): at 45.8 µM (top of the series). A digest of the protocol:
as §1

A short description of assay [5]: Quantitative High-Throughput drug screen in 47 multiple myeloma cell lines against the NCATS MIPE library collection: OCIMY5_PLB cell viability assay (AID 1918988). Note: nearly all actives have a fitted effect of over 65% in size. The procedure, abridged: as §1
Assay [6] can be described thus: Quantitative High-Throughput drug screen in 47 multiple myeloma cell lines against the NCATS MIPE library collection: OPM1_PLB cell viability assay (AID 1918989). Note: nearly all actives have a fitted effect of over 40% in size. A digest of the protocol:
as §1

Assay [7] in a line: Quantitative High-Throughput drug screen in 47 multiple myeloma cell lines against the NCATS MIPE library collection: KMS28PE_JCRB cell viability assay (AID 1918983). Note: nearly all actives have a fitted effect of over 35% in size. The procedure, abridged: as §1
Assay [8] is described as follows: Quantitative High-Throughput drug screen in 47 multiple myeloma cell lines against the NCATS MIPE library collection: LP1_DSMZ cell viability assay (AID 1918982). Note: nearly all actives have a fitted effect of over 35% in size. The procedure, abridged:
as §1

A short description of assay [9]: Quantitative High-Throughput drug screen in 47 multiple myeloma cell lines against the NCATS MIPE library collection: KMS34_JCRB cell viability assay (AID 1918985). Note: nearly all actives have a fitted effect of over 40% in size. The procedure, abridged:
as §1

Results filed as inconclusive are left out. Activity calls are given as the source filed them. Calls come from the whole dose curve; as a rule, active = well fitted cell-killing curve with a large enough effect; inconclusive = small, poorly fitted or top-dose-only effect, or effect the other way; inactive = no such curve, though single readings can be large or run the other way.
Potency is the fitted concentration of half-maximal effect.

As to `NS(=O)(=O)c1ccc(Nc2nc(OCC3CCCCC3)c3[nH]cnc3n2)cc1`, the Potency in assay [1] was 18.7 µM (active); in [2], 14.8 µM (active); in assay [3], 20.9 µM (active); in assay [4], 13.2 µM (active); in assay [5], 23.5 µM (active); in assay [6], 20.9 µM (active).

As for `Cc1nc(NC(=O)N2CCC[C@@H]2C(N)=O)sc1-c1csc(C(C)(C)C)n1`, the Potency is 6.62 µM (active) in assay [1]; 3.72 µM (active) in assay [7]; 0.833 µM (active) in [3]; 3.32 µM (active) in [4]; 14.8 µM (active) in assay [5]; 14.8 µM (active) in assay [6].

As to `OC(c1cc(C(F)(F)F)nc2c(C(F)(F)F)cccc12)C1CCCCN1` (centres undefined), the Potency in [1] is 20.9 µM (active); in assay [8], 18.7 µM (active); in assay [7], 26.4 µM (active); in assay [4] it was 10.5 µM (active); in assay [5] it was 14.8 µM (active); in assay [6] it was 18.7 µM (active).

For the compound `CC(C)CNc1ccnc(NCc2csc(-c3ccccc3)n2)n1`, the Potency in assay [1] is 20.9 µM (active); in [2] it was 18.7 µM (active); in [3], 1.87 µM (active); in assay [4] it was 16.6 µM (active); in assay [5] it was 14.8 µM (active); in assay [6], 11.8 µM (active).

On to `CO[C@H]1C=CO[C@@]2(C)Oc3c(C)c(O)c4c(O)c(c(C=NN5CCN(C)CC5)c(O)c4c3C2=O)NC(=O)C(C)=CC=C[C@H](C)[C@H](O)[C@@H](C)[C@@H](O)[C@@H](C)[C@H](OC(C)=O)[C@H]1C`, for which the Potency result in assay [1], in assay [3], in assay [4] and in [6] was “inactive” throughout. For the same compound, the Potency is 0.533 µM (active) in [2], 2.12 µM (active) in [9] and 0.598 µM (active) in assay [5].

`COc1ccc2nc3cc(Cl)ccc3c(Nc3cc(CN4CCCC4)c(O)c(CN4CCCC4)c3)c2n1`: the Potency in assay [1] is 20.9 µM (active); in assay [8] it was 20.9 µM (active); in assay [3] it was 16.6 µM (active); in assay [5], 18.7 µM (active); in [6], 23.5 µM (active).

As for `Oc1cc(O)cc(C=Cc2ccc(O)c(O)c2)c1`, the Potency was 26.4 µM (active) in assay [1]; 20.9 µM (active) in [2]; 11.8 µM (active) in [9]; 5.26 µM (active) in [4]; 20.9 µM (active) in assay [5]; 16.6 µM (active) in assay [6].

As to `COC1CCC(C(=O)c2ccc3nc4c(cc3c2)CCCO4)CC1` (centres undefined), the Potency in assay [1] is 20.9 µM (active); in [7], 23.5 µM (active); in [3], 23.5 µM (active); in [9], 29.6 µM (active); in assay [5] it was 26.4 µM (active); in assay [6], 14.8 µM (active).

For the compound `Cc1cnc(CNC(=O)c2c(=O)c3ccc(N4CCCN(C)CC4)nc3n3c2sc2ccccc23)cn1`, the Potency in [1] was 2.88 µM (active); in assay [2] it was 7.24 µM (active); in [7], 12.9 µM (active); in [5] it was 10.2 µM (active). In assay [6], the Potency entry is “inactive”.

With `CCCCc1ccc(NS(=O)(=O)c2ccc(C)c(C(=O)N3CCN(c4cccc(C)c4C)CC3)c2)cc1`, the Potency in [1] is 14.8 µM (active); in assay [7], 23.5 µM (active); in assay [9] it was 18.7 µM (active). Also, in [3], the Potency result is “inactive”.

Turning to `CC(C)(F)C[C@H](N[C@@H](c1ccc(-c2ccc(S(C)(=O)=O)cc2)cc1)C(F)(F)F)C(=O)NC1(C#N)CC1`, the Potency result in assay [1], in [8] and in [9] was “inactive” throughout. In addition, in assay [6], the Potency was 5.9 µM (active).

For the compound `CCOC(=O)c1c(CSc2ccccc2)n(C)c2cc(Br)c(O)c(CN(C)C)c12`, the Potency in [1] is 20.9 µM (active); in assay [7], 18.7 µM (active); in assay [3], 20.9 µM (active); in assay [9], 11.8 µM (active); in assay [5] it was 16.6 µM (active); in assay [6], 5.26 µM (active).

Regarding `COc1ccc(CCC(=O)Nc2nc3ccc(Cl)cc3s2)cc1OC`, the Potency in [1] is 13.2 µM (active). Further, the Potency result in assay [2], in assay [7] and in assay [6] was “inactive” each time.

As to `CCCCCCCCCCCCCCCC(=O)O[C@H]1[C@@H](O)[C@@H](O)[C@@H]([C@H](NC(=O)[C@@H]2C[C@@H](CCC)CN2C)[C@H](C)Cl)O[C@@H]1SC`, the Potency in [1] is 18.7 µM (active). Moreover, the Potency entry in assay [2], in [7] and in assay [5] was “inactive” each time.

Consider `CN[C@@H]1CN(c2ccc3c(=O)c(C(=O)O)cn(-c4nccs4)c3n2)C[C@@H]1OC`, for which the Potency in assay [1] was 0.257 µM (active); in assay [7], 18.2 µM (active); in assay [9] it was 5.12 µM (active); in [4], 5.75 µM (active); in [5], 12.9 µM (active); in assay [6] it was 14.4 µM (active). Also, the Potency entry in assay [3] was “inactive”.

For the compound `CCCCn1c(=O)n(Cc2ccccc2F)c(=O)c2[nH]c(Cc3ccc(NC(C)=O)cc3)nc21`, the Potency was 20.9 µM (active) in assay [1], 18.7 µM (active) in assay [7], 5.9 µM (active) in assay [9] and 11.8 µM (active) in assay [5]. Besides, the Potency result in assay [8], in [3] and in [6] was “inactive” throughout.

The values are drawn from PubChem BioAssay (NCATS).
